{"source": "PubChem BioAssay (NCI)", "note": "The panel holds about 83,000 compounds, 20% with a hit somewhere; the sample as a whole holds those more often.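 Method: cells in 96-well plates; compound added at one concentration; 48 h incubation; percent growth measured; values under 10 scored active.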 Values without a mark were called inactive. Activity calls are given as the source filed them."}
{"test_system": "RPMI-8226 leukemia", "assay": "NCI-60 one-dose screen, 48 h (100 = growth as untreated, 0 = no growth, -100 = all killed)", "conditions": "10 µM unless noted"}
{"smiles": "CC(C)=CCC[C@](C)(O)[C@H]1CC[C@]2(C)[C@@H]1CC[C@@H]1[C@@]3(C)C/C(=C/c4ccccc4)C(=O)C(C)(C)[C@@H]3CC[C@]12C", "growth": "79.3%"}
{"smiles": "O=C1Nc2ccccc2/C1=C\\c1c(-c2ccc(F)cc2)nc2ccccn12", "growth": "94.8%"}
{"smiles": "CC(=O)[C@H]1CCC/C=C/[C@@H]2C[C@H](O)C[C@H]2[C@H](O)/C=C/C(=O)O1", "growth": "14.2%"}
{"smiles": "O=C1C=CC(=O)N1c1cccc(Cl)c1", "growth": "95.6%"}
{"smiles": "COc1cc(/C=C\\c2cc(/C=C\\c3ccc(O)c(OC)c3)n(C(=O)COc3ccccc3)n2)ccc1O", "growth": "-3.54% (active)"}
{"smiles": "COc1cc2cc(Oc3cccc(NC(=O)Nc4cc(C(F)(F)F)cc(C(F)(F)F)c4)c3)c(C)nc2cc1OC", "growth": "1.15% (active)"}
{"smiles": "CCN(c1ccccc1)S(=O)(=O)c1cc([N+](=O)[O-])ccc1Cl", "growth": "43.8%"}
{"smiles": "Cc1cc(Cl)nc(N(CCNc2ccnc3cc(Cl)ccc23)Cc2ccccn2)n1", "growth": "26.6%"}
{"smiles": "CSc1nc2sc3cccc(Cl)c3n2c(=N)c1C#N", "growth": "90.7%"}
{"smiles": "COc1ccc(C(=O)CC#N)cc1", "growth": "110%"}
{"smiles": "Cn1cc(-c2csc(-c3c[nH]c4ccccc34)n2)c2ccnc(Cl)c21", "growth": "53.8%"}
{"smiles": "O=C1CC(=O)OC(c2ccc([N+](=O)[O-])cc2)O1", "growth": "14.1%"}
{"smiles": "Cn1cc(-c2nc(-c3c[nH]c4c(Cl)nccc34)cs2)c2cc(Br)ccc21", "growth": "78.6%"}
{"smiles": "COc1cc(C2C3=C(COC3=O)N(CCO)c3cc4c(cc32)OCO4)cc(OC)c1OC", "note": "(centres undefined)", "growth": "15.2%"}
{"smiles": "CC(C)c1ccc(Nc2ccc3c(OCCCN4CCN(C)CC4)cccc3n2)cc1", "growth": "2.88% (active)"}
{"smiles": "N#Cc1c(-c2cccc([N+](=O)[O-])c2)nc(SCC(=O)c2ccc(Cl)cc2)[nH]c1=O", "growth": "102%"}
{"smiles": "COc1cc(CC(=O)n2ncc3ccc(N)cc32)cc(OC)c1OC", "growth": "100%"}
{"smiles": "Oc1ccc(C2c3ccccc3Oc3ccccc32)c2cccnc12", "growth": "28.8%"}
{"smiles": "Cc1ccc(-c2nc3ccccn3c2/C=C2/C(=O)Nc3cc(Cl)ccc32)cc1", "growth": "93.6%"}
{"smiles": "CCNc1nc2ccc(Nc3ccnc4cc(Cl)ccc34)cc2[nH]1", "growth": "86.7%"}
{"smiles": "C#Cc1cccc(NC(=O)c2cccc(NC(=O)CCl)c2)c1", "growth": "-3.03% [8.25 µM] (active)"}
{"smiles": "Cc1c2cc[nH]c(=O)c2c(C)c2c1[nH]c1cc(OCCN3CCN(C)CC3)ccc12", "growth": "-8.18% (active)"}
{"smiles": "O=C1/C=C/[C@@H](O)[C@@H]2C[C@@H](O)C[C@H]2/C=C/CCC[C@H](CCc2ccc3ncccc3c2)O1", "growth": "17.7%"}
{"smiles": "COc1ccc(-c2cnc3c(-c4cccc5ncccc45)cnn3c2)cc1", "growth": "68.1%"}
